Assay results published in article PMC5540273 (PLoS ONE, 2017).

test system: T1, TRKA; conditions: concentration: 1 μM, replicates: in singlicate; n = 1
T1 construct: gene NTRK1
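Note: KINOMEscan kinase panel screen.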

Compound | %Inh
Cc1ccc(C(=O)N2CC[C@@H](O)C2)cc1-n1c(C)cc(OCc2ccc(F)cc2F)c(Br)c1=O | 0%
Oc1cc(Nc2ccnc3cc(I)ccc23)ccc1F [GW552771] | 0%
c1ccc(-c2n[nH]cc2Nc2ccnc3ccccc23)nc1 [GW694077] | 74%
CC(C)c1nc(-c2cccc(NS(=O)(=O)c3c(F)cccc3F)c2F)c(-c2ccnc(Nc3ccc(N4CCOCC4)nc3)n2)s1 [GSK2008607] | 87%
Cn1cc(-c2[nH]c3cc(NC(=O)[C@H](N)C4CCCCC4)cc4c3c2C=NNC4=O)cn1 | 91.6%
C[C@@H](Oc1cc(-n2cnc3cc(-c4ccnc(NCCS(C)(=O)=O)c4)ccc32)sc1C(N)=O)c1ccccc1Cl [GSK907232] | 91%

test system: TRKB; conditions: concentration: 1 μM, replicates: in singlicate; n = 1

Compound | %Inh
Cn1cc(-c2ccc3c(c2)CCN3C(=O)Cc2cccc(Cl)c2)c2c(N)ncnc21 [GSK2606590] | 54%
COc1ccc(-c2coc3ccc(-c4nnc(SCc5ccc(OC)c(C(F)(F)F)c5)o4)cc23)cc1 | 10%
CCS(=O)(=O)c1ccc(OC)c(Nc2nccc(-c3c(-c4cccc(NC(=O)c5c(F)cccc5F)c4)nn4ncccc34)n2)c1 [GSK326180] | 5%
O=C(Nc1cccc(-c2nn3ccccc3c2-c2ccnc(Nc3cccc(C(F)(F)F)c3)n2)c1)c1c(F)cccc1F [GSK292658] | 0%
NCCCC(NC(=O)c1cc(Br)c(-c2ccnc3[nH]ccc23)s1)c1ccccc1.O=C(O)C(F)(F)F.O=C(O)C(F)(F)F (stereo not shown) [GSK1287544] | 11%
CC(=O)Nc1nc2cnc(Nc3cc(NC(=O)c4cccc(C5(C#N)CC5)c4Cl)ccc3C)nc2s1 | 0%
COc1ccc(CNC(=O)NC2CCN(c3ccnc(Nc4ccc(F)cc4)n3)CC2)cc1 [GSK1379788] | 0%
Clc1ccc(-c2nn3ncccc3c2-c2ccnc(Nc3ccc4c(c3)OCCO4)n2)cc1 [GW829116] | 0%
CC(C)(C)c1ccc2nccc(Nc3cccc(O)c3)c2c1 [GW856795] | 40%
COc1cc(Nc2nccc(N3CCC(NC(=O)Nc4cccc(C(C)=O)c4)C3)n2)cc(OC)c1OC (stereo not shown) [GSK1379753] | 63%
COc1cc(Nc2nccc(-c3c(-c4cccc(NC(=O)c5c(F)cccc5F)c4)nn4ccccc34)n2)cc(OC)c1OC [GSK323521] | 35%
COc1cccc(NC(=O)NC2CCN(c3ccnc(Nc4cc(OC)c(OC)c(OC)c4)n3)C2)c1 (stereo not shown) [GSK1379763] | 63%
O=C(O)C(F)(F)F.O=C(O)C(F)(F)F.O=c1[nH]ccc2nc(N[C@@H]3CCCNC3)nc(Nc3ccc(S(=O)(=O)N4CCOCC4)cc3)c12 [GSK2177277] | 92.5%
CCCCc1nn2ncccc2c1-c1ccnc(Nc2ccc(N3CCN(C)CC3)cc2)n1 [GW684941] | 78%
CN(c1ccc(NC(=O)Nc2cc(C(F)(F)F)ccc2F)cc1)c1ccnc(Nc2ccc(S(N)(=O)=O)cc2)n1 [GW809893] | 97.6%
Nc1ncc(-c2cccnc2)c2scc(-c3ccc4c(c3)CCN4C(=O)Cc3ccccc3)c12 [GSK683281] | 0%
Cc1ccc(C(=O)Nc2ccc(Nc3ccnc4cc(-c5nccs5)ccc34)cc2O)cc1.Cl [GW494702] | 20%
COc1cc(Nc2nccc(N3CCC(NC(=O)c4cc5ccccc5s4)C3)n2)cc(OC)c1OC (stereo not shown) [GSK1379760] | 0%
O=C(Nc1cccc(-c2nn3ccccc3c2-c2ccnc(Nc3cccc(F)c3)n2)c1)c1c(F)ccc(F)c1Cl [GSK357952] | 0%

Compound | %Inh
CN(C)Cc1ccc(-c2ccc3c(Nc4ccc(Oc5ccccn5)cc4)ccnc3c2)o1 [GW567148] | 31%
CNC(=O)c1ccccc1Nc1nc(Nc2ccc(N3CCOCC3)cc2)ncc1Cl.Cl [GSK1576028] | 96.6%
Cl.Cl.NCC(NC(=O)c1cc(-c2ccccc2)c(-c2ccnc3[nH]ccc23)s1)c1ccccc1 (stereo not shown) [GSK1321561] | 26%
COc1ccc(Nc2nccc(N3CCC(NC(=O)Nc4cccc(OC)c4)C3)n2)cc1 (stereo not shown) [GSK1379742] | 40%
COC(=O)Nc1nc2cc(Oc3ccc(NC(=O)Nc4cc(C(F)(F)F)ccc4F)cn3)ccc2[nH]1.Cl.Cl [GW681170] | 97.4%
O=C(Nc1n[nH]c2cc(-c3ccoc3)ccc12)C1CC1 [SB-738481] | 25%
CSc1cccc2c(-c3ccncn3)c(-c3ccc(F)cc3)nn12 [GW514786] | 0%
c1ccc(Oc2ccc(Nc3ccnc4cc(-c5ccc(CNCCN6CCOCC6)o5)ccc34)cc2)nc1 [GW567145] | 53%
Nc1ncnc2c1nc(-c1ccccc1)n2-c1ccccc1 [SKF-97293] | 48%
Cl.c1ccc(-c2ccc3c(Nc4ccc5[nH]ccc5c4)ccnc3c2)nc1 [GW440138] | 9%
Cl.NC(=O)c1cccc(Nc2nccc(Nc3ccc(Oc4c(Cl)cccc4Cl)c(Cl)c3)n2)c1 [GW659009] | 7%
Cc1occc1-c1ncc(OC[C@@H](N)Cc2c[nH]c3ccccc23)cc1-c1ccc2[nH]nc(C)c2c1.O=C(O)C(F)(F)F [GSK682037] | 13%
Cc1ccc(C(=O)N2CC[C@@H](O)C2)cc1-n1c(C)cc(OCc2ccc(F)cc2F)c(Br)c1=O | 0%
Oc1cc(Nc2ccnc3cc(I)ccc23)ccc1F [GW552771] | 23%
c1ccc(-c2n[nH]cc2Nc2ccnc3ccccc23)nc1 [GW694077] | 26%
CC(C)c1nc(-c2cccc(NS(=O)(=O)c3c(F)cccc3F)c2F)c(-c2ccnc(Nc3ccc(N4CCOCC4)nc3)n2)s1 [GSK2008607] | 0%
Cn1cc(-c2[nH]c3cc(NC(=O)[C@H](N)C4CCCCC4)cc4c3c2C=NNC4=O)cn1 | 64%
C[C@@H](Oc1cc(-n2cnc3cc(-c4ccnc(NCCS(C)(=O)=O)c4)ccc32)sc1C(N)=O)c1ccccc1Cl [GSK907232] | 39%
